Experimental data taken from PubChem BioAssay.
The source made the active and inactive calls. How the calls were made is not given here.

Target: Botulinum neurotoxin type A (Clostridium botulinum) (UniProt P0DPI0)
Assay: BoNT/A light chain protease inhibitors, biochemical, multiplex microsphere flow cytometry, validation set (AID 588460)
Conditions: at 10 µM, hits give high values

Chain of Botulinum neurotoxin type A (Clostridium botulinum) (P0DPI0 whole entry, looked up): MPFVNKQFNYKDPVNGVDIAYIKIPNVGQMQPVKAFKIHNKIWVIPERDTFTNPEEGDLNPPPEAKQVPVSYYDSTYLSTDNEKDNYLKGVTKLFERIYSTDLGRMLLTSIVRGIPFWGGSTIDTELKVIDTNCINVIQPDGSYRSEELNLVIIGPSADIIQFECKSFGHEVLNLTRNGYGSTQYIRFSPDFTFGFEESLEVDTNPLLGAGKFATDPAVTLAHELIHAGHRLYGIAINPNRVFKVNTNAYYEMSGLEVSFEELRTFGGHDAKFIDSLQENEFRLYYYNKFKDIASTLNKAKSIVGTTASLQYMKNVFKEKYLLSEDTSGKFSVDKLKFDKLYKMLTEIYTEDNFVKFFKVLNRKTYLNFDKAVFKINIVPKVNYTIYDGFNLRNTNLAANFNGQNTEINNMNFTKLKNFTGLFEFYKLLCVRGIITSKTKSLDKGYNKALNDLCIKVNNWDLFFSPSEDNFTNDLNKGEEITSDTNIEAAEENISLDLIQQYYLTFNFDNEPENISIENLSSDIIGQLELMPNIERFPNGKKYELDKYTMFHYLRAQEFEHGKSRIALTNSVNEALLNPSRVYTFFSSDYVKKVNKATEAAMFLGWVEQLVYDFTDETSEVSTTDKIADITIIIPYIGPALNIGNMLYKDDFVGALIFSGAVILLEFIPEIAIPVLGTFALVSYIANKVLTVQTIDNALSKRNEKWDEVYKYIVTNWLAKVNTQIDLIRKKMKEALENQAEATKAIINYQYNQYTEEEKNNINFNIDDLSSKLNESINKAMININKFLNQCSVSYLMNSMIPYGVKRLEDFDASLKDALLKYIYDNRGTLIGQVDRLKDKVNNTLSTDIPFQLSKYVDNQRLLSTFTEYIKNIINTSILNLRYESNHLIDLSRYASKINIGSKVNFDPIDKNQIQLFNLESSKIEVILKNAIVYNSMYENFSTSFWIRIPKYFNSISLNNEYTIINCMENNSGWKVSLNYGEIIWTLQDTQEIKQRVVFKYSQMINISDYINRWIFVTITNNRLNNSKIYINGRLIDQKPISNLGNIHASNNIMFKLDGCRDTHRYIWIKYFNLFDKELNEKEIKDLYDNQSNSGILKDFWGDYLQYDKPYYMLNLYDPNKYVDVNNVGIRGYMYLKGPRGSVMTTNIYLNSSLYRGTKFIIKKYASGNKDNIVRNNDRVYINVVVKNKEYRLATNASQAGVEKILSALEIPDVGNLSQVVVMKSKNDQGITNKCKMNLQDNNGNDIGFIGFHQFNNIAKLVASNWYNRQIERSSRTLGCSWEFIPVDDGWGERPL

Structure (SMILES)	inhibition
COc1ccc(CNC(=O)c2c(O)c3cccc4c3n(c2=O)CCC4)cc1	-0.1% (inactive)
Cc1ccc(-c2nn(-c3cccc(F)c3)cc2CN2CCN(c3ccccn3)CC2)o1	-0.9% (inactive)
COc1ccc2[nH]cc(C(=O)CCl)c2c1	-1.3% (inactive)
NC(N)=N/N=C/c1c(Cl)cccc1Cl	0.6% (inactive)
Cc1nc2ccccn2c(=O)c1CCN1CCC(C(=O)c2ccc(F)cc2)CC1	0.8% (inactive)
O=C1NC2(Nc3ccccc31)C(=O)Nc1ccc(Br)cc12 (stereo not given)	-1% (inactive)
Cc1ccccc1NC(=O)NCCc1c[nH]c2ccccc12	-0.2% (inactive)
CC1(C)CC(NCc2ccccc2)CCO1 (stereo not given)	5.6% (inactive)
CCc1cc2c(=O)c(-c3ccc(F)cc3)c(C)oc2cc1OCC(=O)O	2.2% (inactive)
CCN1C(=O)C(CC(=O)Nc2ccc(F)cc2)N(Cc2ccc3c(c2)OCO3)C1=S (stereo not given)	-0.3% (inactive)
NNC(=O)c1ccncc1	-0.2% (inactive)
CC(C)[N+]1(C)[C@@H]2CC[C@H]1CC(OC(=O)C(CO)c1ccccc1)C2 (stereo not given in full)	1% (inactive)
O=C(O)c1cc2cc(F)ccc2[nH]1	2.4% (inactive)
Oc1ccc(COCc2ccccc2)c2cccnc12	-3.5% (inactive)
CCOc1ccc2ccccc2c1CNc1nnnn1C	-1.2% (inactive)
O=c1cc(-c2ccc3c(c2)OCCO3)oc2ccc(Cl)cc12	-0.6% (inactive)
CC(C)OC(=O)c1ccc(NC(=O)c2cncc(Br)c2)cc1	-0.1% (inactive)
CC1(C)CC(C(CC(=O)O)c2ccccc2)CCO1 (stereo not given)	-0.2% (inactive)
CCCC(CCC)C(=O)OC1C[C@H]2CC[C@@H](C1)[N+]2(C)C (stereo not given in full)	1% (inactive)
Cc1ccc(OCCCCn2ccnc2C)c(C)c1	-1.6% (inactive)

Structure (SMILES)	inhibition
Cc1ccc2c(c1)c1c3n2CCCNC3CCC1 (stereo not given)	1.9% (inactive)
Cc1nc(-c2coc3c(CN(C)C)c(O)ccc3c2=O)cs1	-0.6% (inactive)
COc1ccc(CN2CCCC(C(=O)c3ccc(Cl)cc3)C2)cc1Cn1cccn1 (stereo not given)	-0.6% (inactive)
COc1ccc(C(=O)NCc2cccnc2)cc1	0% (inactive)
CNC[C@H](O)c1ccc(O)c(O)c1	-0.9% (inactive)
CCN(CC)CCCNC(=O)C1c2ccccc2Oc2ccccc21	0.7% (inactive)
Cc1ccc(C(=O)NCCNC(=O)c2ccccc2)cc1	0.3% (inactive)
CCOC(=O)c1cccc(C(=O)OCC)n1	-0.6% (inactive)
CC[N+]1(C)CC2CCC(C)(C1)C2(C)C (stereo not given)	-0.5% (inactive)
CCCCC/C=C\C[C@H](O)/C=C/c1cccc(C[C@H](O)CCCCO)n1	1.9% (inactive)
CCNC(=S)Nc1ccc(OC(F)(F)F)cc1	2.8% (inactive)
COc1ccc(C(=O)O)cc1F	-0.6% (inactive)
O=C(CNC(=O)OCc1ccccc1)Oc1cc2oc(=O)cc(-c3ccccc3)c2cc1Cl	0.9% (inactive)
CC(=O)[C@@]1(O)CC[C@H]2[C@@H]3C[C@H](C)C4=CC(=O)CC[C@]4(C)[C@H]3CC[C@@]21C	-2.5% (inactive)
FC(F)(F)c1ccc(-c2noc(CN3CCCN(C4CCCCC4)CC3)n2)cc1	-1.4% (inactive)
C[C@]12C[C@H](O)[C@H]3[C@@H](CCC4=CC(=O)CC[C@@]43C)[C@@H]1CC[C@@H]2C(=O)CO	-0.6% (inactive)
COc1cc2c(cc1OC)/C(=C/c1ccc(Cl)cc1)C(=O)OC2	0.8% (inactive)
COc1cc(CC(=O)NCCc2ccc(S(N)(=O)=O)cc2)cc(OC)c1OC	1.6% (inactive)
COCCOC(=O)C1=C(C)NC(C)=C(C(=O)OC(C)C)C1c1cccc([N+](=O)[O-])c1 (stereo not given)	-0.7% (inactive)
COc1ccc(C2NCCC3(O)CCCCC23)c(OC)c1OC (stereo not given)	-0.3% (inactive)

Target: Lethal factor (Bacillus anthracis) (UniProt P15917)
Assay: Lethal factor protease inhibitors, Bacillus anthracis, multiplex microsphere cleavage assay, validation set (AID 588461)
Conditions: flow cytometry, at 10 µM, hits give high values

Chain of Lethal factor (Bacillus anthracis) (P15917 whole entry, looked up): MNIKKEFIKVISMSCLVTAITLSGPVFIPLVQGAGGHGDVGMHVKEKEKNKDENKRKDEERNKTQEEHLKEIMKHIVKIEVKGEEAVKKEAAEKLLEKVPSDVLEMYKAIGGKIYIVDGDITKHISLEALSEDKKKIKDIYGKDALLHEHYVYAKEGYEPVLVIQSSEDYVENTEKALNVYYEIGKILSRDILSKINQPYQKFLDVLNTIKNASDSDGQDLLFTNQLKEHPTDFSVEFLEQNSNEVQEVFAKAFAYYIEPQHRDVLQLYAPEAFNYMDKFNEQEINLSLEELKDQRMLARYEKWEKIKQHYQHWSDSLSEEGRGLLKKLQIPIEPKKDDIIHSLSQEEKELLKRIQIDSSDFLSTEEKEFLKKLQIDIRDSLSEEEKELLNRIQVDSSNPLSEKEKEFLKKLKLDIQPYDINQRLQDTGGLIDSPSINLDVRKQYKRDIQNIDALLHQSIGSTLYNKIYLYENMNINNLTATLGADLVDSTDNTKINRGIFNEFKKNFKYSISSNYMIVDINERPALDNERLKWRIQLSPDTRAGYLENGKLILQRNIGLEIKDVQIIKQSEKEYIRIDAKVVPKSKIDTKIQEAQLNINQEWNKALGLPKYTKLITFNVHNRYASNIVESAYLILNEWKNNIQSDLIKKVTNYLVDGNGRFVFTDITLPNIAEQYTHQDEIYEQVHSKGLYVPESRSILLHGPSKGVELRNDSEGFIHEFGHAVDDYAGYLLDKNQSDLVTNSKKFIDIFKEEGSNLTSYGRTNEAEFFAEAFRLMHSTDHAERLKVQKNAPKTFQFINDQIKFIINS

Structure (SMILES)	inhibition
COc1ccc(CNC(=O)c2c(O)c3cccc4c3n(c2=O)CCC4)cc1	-5.7% (inactive)
Cc1ccc(-c2nn(-c3cccc(F)c3)cc2CN2CCN(c3ccccn3)CC2)o1	-6.4% (inactive)
COc1ccc2[nH]cc(C(=O)CCl)c2c1	-5.3% (inactive)
NC(N)=N/N=C/c1c(Cl)cccc1Cl	0.5% (inactive)
Cc1nc2ccccn2c(=O)c1CCN1CCC(C(=O)c2ccc(F)cc2)CC1	-0.4% (inactive)
O=C1NC2(Nc3ccccc31)C(=O)Nc1ccc(Br)cc12 (stereo not given)	6.8% (inactive)
Cc1ccccc1NC(=O)NCCc1c[nH]c2ccccc12	-3.6% (inactive)
CC1(C)CC(NCc2ccccc2)CCO1 (stereo not given)	1.1% (inactive)
CCc1cc2c(=O)c(-c3ccc(F)cc3)c(C)oc2cc1OCC(=O)O	-1.1% (inactive)
CCN1C(=O)C(CC(=O)Nc2ccc(F)cc2)N(Cc2ccc3c(c2)OCO3)C1=S (stereo not given)	-6.1% (inactive)
NNC(=O)c1ccncc1	5.3% (inactive)
CC(C)[N+]1(C)[C@@H]2CC[C@H]1CC(OC(=O)C(CO)c1ccccc1)C2 (stereo not given in full)	-3% (inactive)
O=C(O)c1cc2cc(F)ccc2[nH]1	4% (inactive)
Oc1ccc(COCc2ccccc2)c2cccnc12	-3.1% (inactive)
CCOc1ccc2ccccc2c1CNc1nnnn1C	-1.5% (inactive)
O=c1cc(-c2ccc3c(c2)OCCO3)oc2ccc(Cl)cc12	0.9% (inactive)
CC(C)OC(=O)c1ccc(NC(=O)c2cncc(Br)c2)cc1	7.4% (inactive)
CC1(C)CC(C(CC(=O)O)c2ccccc2)CCO1 (stereo not given)	-7.8% (inactive)
CCCC(CCC)C(=O)OC1C[C@H]2CC[C@@H](C1)[N+]2(C)C (stereo not given in full)	2.3% (inactive)
Cc1ccc(OCCCCn2ccnc2C)c(C)c1	-1.6% (inactive)

Structure (SMILES)	inhibition
Cc1ccc2c(c1)c1c3n2CCCNC3CCC1 (stereo not given)	0.5% (inactive)
Cc1nc(-c2coc3c(CN(C)C)c(O)ccc3c2=O)cs1	10.3% (inactive)
COc1ccc(CN2CCCC(C(=O)c3ccc(Cl)cc3)C2)cc1Cn1cccn1 (stereo not given)	3.9% (inactive)
COc1ccc(C(=O)NCc2cccnc2)cc1	-4.9% (inactive)
CNC[C@H](O)c1ccc(O)c(O)c1	-4.8% (inactive)
CCN(CC)CCCNC(=O)C1c2ccccc2Oc2ccccc21	-0.4% (inactive)
Cc1ccc(C(=O)NCCNC(=O)c2ccccc2)cc1	-1.4% (inactive)
CCOC(=O)c1cccc(C(=O)OCC)n1	-6.9% (inactive)
CC[N+]1(C)CC2CCC(C)(C1)C2(C)C (stereo not given)	11.8% (inactive)
CCCCC/C=C\C[C@H](O)/C=C/c1cccc(C[C@H](O)CCCCO)n1	-6.2% (inactive)
CCNC(=S)Nc1ccc(OC(F)(F)F)cc1	3% (inactive)
COc1ccc(C(=O)O)cc1F	-1.1% (inactive)
O=C(CNC(=O)OCc1ccccc1)Oc1cc2oc(=O)cc(-c3ccccc3)c2cc1Cl	11.5% (inactive)
CC(=O)[C@@]1(O)CC[C@H]2[C@@H]3C[C@H](C)C4=CC(=O)CC[C@]4(C)[C@H]3CC[C@@]21C	-5.5% (inactive)
FC(F)(F)c1ccc(-c2noc(CN3CCCN(C4CCCCC4)CC3)n2)cc1	-7% (inactive)
C[C@]12C[C@H](O)[C@H]3[C@@H](CCC4=CC(=O)CC[C@@]43C)[C@@H]1CC[C@@H]2C(=O)CO	-9.2% (inactive)
COc1cc2c(cc1OC)/C(=C/c1ccc(Cl)cc1)C(=O)OC2	-1.5% (inactive)
COc1cc(CC(=O)NCCc2ccc(S(N)(=O)=O)cc2)cc(OC)c1OC	6.5% (inactive)
COCCOC(=O)C1=C(C)NC(C)=C(C(=O)OC(C)C)C1c1cccc([N+](=O)[O-])c1 (stereo not given)	-4.8% (inactive)
COc1ccc(C2NCCC3(O)CCCCC23)c(OC)c1OC (stereo not given)	4.4% (inactive)
